In PubChem BioAssay (NCI):
The panel holds about 79,000 compounds, 15% with a hit somewhere; the sample as a whole holds those more often. Calls of active or inactive are those of the source. No stated cut-off is given here; in the data, active means growth inhibition above about 70%; inactive means the rest.

Assays:
[1] = NCI Yeast Anticancer Drug Screen. Data for the mec2-1 strain (AID 157); conditions: S. cerevisiae mec2-1 strain, hits give high values
Summary of the method: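 Vehicle-treated cultures served as reference for growth inhibition of compound-exposed mec2-1 yeast.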

[2] = NCI Yeast Anticancer Drug Screen. Data for the rad14 strain (AID 159);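 further: 0% = growth of vehicle-treated control cultures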; conditions: S. cerevisiae rad14 strain growth inhibition, hits give high values
Summary of the method: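 Here, inhibition of yeast growth was measured after compound exposure, using a strain with a genetic defect in DNA damage repair and vehicle-treated cultures as the reference.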

[3] = NCI Yeast Anticancer Drug Screen. Data for the sgs1 mgt1 strain (AID 161);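 further: 0% = growth of cultures given vehicle only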; conditions: S. cerevisiae sgs1 mgt1 strain, hits give high values
Summary of the method: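 Read-out: growth inhibition vs vehicle controls. Cells: mutant yeast strain deficient in DNA damage repair.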

[4] = NCI Yeast Anticancer Drug Screen. Data for the CLN2oe strain (AID 163);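 further: 0% = growth of vehicle-only control cultures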; conditions: S. cerevisiae CLN2oe strain, hits give high values
Summary of the method: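 Inhibition relative to vehicle-treated yeast is reported. Cells: strain with genetic alteration in cell-cycle control, grown with compound.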

[5] = NCI Yeast Anticancer Drug Screen. Data for the cln2 rad14 strain (AID 165);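 further: 0% = growth equal to vehicle treated cultures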; conditions: S. cerevisiae cln2 rad14 strain, hits give high values
Summary of the method: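 Each compound was tested on cln2 rad14 yeast. Inhibition of growth was calculated against vehicle-exposed controls.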

[6] = NCI Yeast Anticancer Drug Screen. Data for the bub3 strain (AID 167); conditions: S. cerevisiae bub3 mutant strain, hits give high values
Summary of the method: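 Whole-cell yeast assay. The mutant strain was incubated with compounds, and growth inhibition was determined by comparison with vehicle-treated cells.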

[7] = NCI Yeast Anticancer Drug Screen. Data for the wt2 strain (AID 169);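 further: 0% = growth of vehicle-treated yeast cultures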; conditions: S. cerevisiae wt2 strain growth inhibition, hits give high values
Summary of the method: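 Inhibition of yeast growth was determined after compound treatment, normalised to controls receiving only vehicle.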

[8] = NCI Yeast Anticancer Drug Screen. Data for the mlh1 strain (AID 171);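 further: 0% = growth of vehicle-treated control cultures of the same strain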; conditions: S. cerevisiae mlh1 strain growth inhibition, hits give high values
Summary of the method: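 Vehicle-normalised growth inhibition of a repair- or checkpoint-altered yeast strain following compound treatment.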

[9] = NCI Yeast Anticancer Drug Screen. Data for the sgs1 strain (AID 173);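 further: 0% = growth of vehicle-only control cultures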; conditions: S. cerevisiae sgs1 mutant, hits give high values
Summary of the method: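 Screen format: yeast with repair or checkpoint alterations, compound exposure, growth read relative to vehicle.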

[10] = NCI Yeast Anticancer Drug Screen. Data for the mlh1 rad18 strain (AID 175); conditions: S. cerevisiae mlh1 rad18 strain growth inhibition, hits give high values
Summary of the method: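 Vehicle-treated cultures served as the reference for growth inhibition in a yeast strain carrying DNA damage repair alterations exposed to each compound.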

[11] = NCI Yeast Anticancer Drug Screen. Data for the rad18 strain (AID 177); conditions: S. cerevisiae rad18 mutant growth inhibition, hits give high values
Summary of the method: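 Test articles were incubated with altered yeast defective in DNA damage repair. Results are given as inhibition of growth versus vehicle.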

[12] = NCI Yeast Anticancer Drug Screen. Data for the rad52 strain (AID 147);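 further: 0% = growth of vehicle-treated control cultures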; conditions: S. cerevisiae rad52 mutant growth inhibition, hits give high values
Summary of the method: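 Vehicle-treated cultures served as the reference for growth inhibition of compound-exposed yeast bearing a DNA repair mutation.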

[13] = NCI Yeast Anticancer Drug Screen. Data for the wt1 strain (AID 149);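 further: 0% = growth of vehicle-treated wt1 cultures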; conditions: S. cerevisiae wt1 strain (SPY 50644) growth inhibition, hits give high values
Summary of the method: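 Measured: growth of wt1 yeast under compound versus vehicle treatment, reported as inhibition.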

[14] = NCI Yeast Anticancer Drug Screen. Data for the rad50EPP+ strain (AID 151);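 further: 0% = growth of vehicle-treated control cultures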; conditions: S. cerevisiae rad50 mutant strain, hits give high values
Summary of the method: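 In this screen, rad50EPP+ yeast were exposed to compounds. Growth inhibition was scored against vehicle-treated controls.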

[15] = NCI Yeast Anticancer Drug Screen. Data for the rad50 strain (AID 155);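 further: 0% = growth of vehicle-only cultures of the same strain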; conditions: S. cerevisiae rad50 strain growth inhibition, hits give high values
Summary of the method: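 Growth of the mutant yeast was measured after compound exposure and referenced to vehicle-treated cultures.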

[16] = at 5.0 µM (retest, dose inferred, filed as 0.5)
[17] = at 50.0 µM (retest, dose inferred, filed as 5.0)

Measured: growth inhibition

COc1cc2cc3c4cc(OC)c(OC)cc4cc[n+]3c(C)c2cc1OC
inactive: [1]; at 100.0 µM -5% | [2]; at 1.2 µM -27% | [2]; at 3.7 µM -22% | [2]; at 11.0 µM -31% | [2]; at 33.0 µM -26% | [2]; at 100.0 µM -27% | [3]; [16] -28% | [3]; [17] -6% | [3]; at 50.0 µM 36.6% | [4]; at 1.2 µM -22% | [4]; at 3.7 µM -35% | [4]; at 11.0 µM -28% | [4]; at 33.0 µM -39% | [4]; at 100.0 µM -5% | [5]; [16] 61% | [5]; [17] 26% | [5]; at 50.0 µM 15.2% | [6]; at 1.2 µM 0% | [6]; at 3.7 µM 12% | [6]; [16] 5% | [6]; at 11.0 µM 13% | [6]; at 33.0 µM 6% | [6]; [17] 19% | [6]; at 100.0 µM 9% | [7]; at 1.2 µM -30% | [7]; at 3.7 µM -28% | [7]; at 11.0 µM -35% | [7]; at 33.0 µM -31% | [7]; at 100.0 µM -22% | [8]; at 1.2 µM -34% | [8]; at 3.7 µM -28% | [8]; at 11.0 µM -35% | [8]; at 33.0 µM -39% | [8]; at 100.0 µM -49% | [9]; at 1.2 µM -19% | [9]; at 3.7 µM -17% | [9]; at 11.0 µM -28% | [9]; at 33.0 µM -27% | [9]; at 100.0 µM -11% | [10]; [16] 55% | [10]; at 50.0 µM -76.2% | [11]; at 1.2 µM -23% | [11]; at 3.7 µM -27% | [11]; at 11.0 µM -23% | [11]; at 33.0 µM -22% | [11]; at 100.0 µM -22%
active: [6]; at 50.0 µM 79.8% | [10]; [17] 80%

CC(C)C(C)/C=C\C(C)C1CCC2C3=CC=C4CC(O)CCC4(C)C3CCC21C (stereo unspecified)
active: [15]; [17] 84% | [15]; at 50.0 µM 83.2% | [1]; [16] 89% | [1]; [17] 99% | [5]; [16] 91% | [5]; [17] 95% | [6]; [16] 99% | [6]; [17] 99% | [10]; [17] 81% | [10]; at 50.0 µM 86.5%
inactive: [12]; at 1.2 µM -1% | [12]; at 3.7 µM -2% | [12]; at 11.0 µM -1% | [12]; at 33.0 µM -1% | [12]; at 100.0 µM 17% | [13]; at 1.2 µM 2% | [13]; at 3.7 µM -1% | [13]; at 11.0 µM 0% | [13]; at 33.0 µM -3% | [13]; at 100.0 µM -3% | [14]; at 1.2 µM -2% | [14]; at 3.7 µM -3% | [14]; at 11.0 µM -9% | [14]; at 33.0 µM -9% | [14]; at 100.0 µM 1% | [15]; at 1.2 µM -1% | [15]; at 3.7 µM 5% | [15]; [16] 51% | [15]; at 11.0 µM -3% | [15]; at 33.0 µM -1% | [15]; at 100.0 µM 22% | [1]; at 1.2 µM 0% | [1]; at 3.7 µM 0% | [1]; at 11.0 µM -2% | [1]; at 33.0 µM -1% | [1]; at 50.0 µM 44.5% | [1]; at 100.0 µM -17% | [2]; at 1.2 µM -1% | [2]; at 3.7 µM 6% | [2]; at 11.0 µM 1% | [2]; at 33.0 µM -2% | [2]; at 100.0 µM 27% | [3]; [16] 17% | [3]; [17] 48% | [3]; at 50.0 µM 66.7% | [4]; at 1.2 µM 0% | [4]; at 3.7 µM -2% | [4]; at 11.0 µM -2% | [4]; at 33.0 µM -4% | [4]; at 100.0 µM 11% | [5]; at 50.0 µM 35.4% | [6]; at 1.2 µM -1% | [6]; at 3.7 µM 3% | [6]; at 11.0 µM -2% | [6]; at 33.0 µM -10% | [6]; at 50.0 µM 42% | [6]; at 100.0 µM 32% | [8]; at 1.2 µM -1% | [8]; at 3.7 µM -3% | [8]; at 11.0 µM -5% | [8]; at 33.0 µM -11% | [8]; at 100.0 µM 10% | [9]; at 1.2 µM -1% | [9]; at 3.7 µM -4% | [9]; at 11.0 µM -3% | [9]; at 33.0 µM -6% | [9]; at 100.0 µM 19% | [10]; [16] 40% | [11]; at 1.2 µM -2% | [11]; at 3.7 µM -5% | [11]; at 11.0 µM -13% | [11]; at 33.0 µM -19% | [11]; at 100.0 µM -7%
